# Reference: PubChem BioAssay
# Where “and” joins values, the source holds several entries; their conditions need not be identical. Equal values may be shown once. Calls of active or inactive are those of the source.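 How the source made its calls, unless noted: active means compounds whose cell count with miR-34 switched on is under 0.7 times the count with it off; inactive means the rest.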
# Experiments:
# [1] = system: Aerobactin synthetase IucA (Klebsiella pneumoniae); assay: inhibition of K. pneumoniae IucA enzyme – biochemical, Tocris library, absorbance (AID 1345561; call rule not given here;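 further: 100% = enzyme without compound and 0% = no enzyme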); conditions: purified IucA enzyme assay, absorbance (OD) read-out; stronger effect = lower value;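 tested at 8 µM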
# [2] = viability loss with induced miR-34 in A549 – imaging, A549 dox-inducible miR-34, nuclei and caspase counts, primary screen (AID 1347080); conditions: A549 miR-34 inducible, Hoechst nuclei count, 48 h
# [3] = galactose survival enhancers in mitochondrial complex I cybrids – cell-based, galactose medium, ATP luminescence, primary screen (AID 1645843;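 active means z-score of at least 1.8 in each of two replicates, scored against plate mean and spread of sample wells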;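 further: positive z means more ATP and so rescue of galactose-driven cybrid death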); conditions: complex I mutant cybrid cells, 72 h, stronger effect = higher value
# [4] = stronger effect = lower value, cell number ratio, induced over uninduced
# [5] = measured here: relative caspase fold change +Dox/-Dox
# [6] = measured here: total cells with miR-34 induction, stronger effect = lower value
# [7] = measured here: total cells without miR-34 induction
SMILES,remaining activity [1],"fold change [2, 4]","fold change [2, 5]","cell count [2, 6]","cell count [2, 7]",z-score [3]
Cc1nc2c(O)cccc2c(=O)[nH]1,117% (inactive),0.957 (inactive),0.648,9130,9530,-0.215 (inactive)
COc1cc(COc2cc(N)c(Cl)cc2C(=O)CCC2CCN(CCNS(C)(=O)=O)CC2)cc(OC)c1,100% (inactive),0.842 (inactive),1.5,3930,4660,-0.81 (inactive)
O=C(O)c1ccc(-c2ccc3cc(C45CC6CC(CC(C6)C4)C5)c(O)cc3c2)cc1,87.5% (inactive),1.14 (inactive),1.52,1990,1740,-0.695 (inactive)
Cn1cccc1/C=C1\C(=O)NC(=O)c2ccccc21,129% (inactive),0.918 (inactive),1.16,8530,9300,-0.415 (inactive)
CC(O)(C(=O)Nc1ccc(S(=O)(=O)c2ccccc2)cc1)C(F)(F)F (stereo unspecified),125% (inactive),0.907 (inactive) and 0.921 (inactive),1.29 and 0.986,4820 and 7390,5310 and 8020,-0.32 (inactive)
Cc1cc(Cn2cnc3c2C[C@@H](C(=O)O)N(C(=O)C(c2ccccc2)c2ccccc2)C3)ccc1N(C)C,122% (inactive),0.877 (inactive),0.611,8880,10100,0.245 (inactive)
c1ccc2nc(C3=NCCN3)cnc2c1,98.4% (inactive),0.983 (inactive),0.854,9150,9300,0.085 (inactive)
O=S(c1ccccc1)c1ccc2nnnn2n1 (stereo unspecified),106% (inactive),1.59 (inactive),0.481,3220,2020,-0.805 (inactive)
C=CCN1CCN(c2nc3ccccc3nc2C#N)CC1,112% (inactive),0.901 (inactive),1.37,8950,9930,0.335 (inactive)
CCN(CC)c1ccc(/C=N/NC(=O)c2ccc(O)cc2)cc1,100% (inactive),0.945 (inactive),1.02,5490,5810,0.055 (inactive)
Cc1cc(C)c(S(=O)(=O)Nc2ccccc2C(F)(F)F)c(C)c1,96.1% (inactive),0.879 (inactive),0.932,6450,7330,1.2 (inactive)
COc1cc(N)c(Cl)cc1C(=O)OCCCN1CCCCC1,102% (inactive),0.975 (inactive),0.823,9460,9700,0.255 (inactive)
N#CC(Cc1ccc(O)cc1)c1ccc(O)cc1 (stereo unspecified),90.6% (inactive),0.917 (inactive) and 0.865 (inactive),0.401 and 1.73,5410 and 8710,5900 and 10100,2.66 (active)
C[C@@H](NCc1cc(Br)cc2[nH]c(=O)c(=O)[nH]c12)P(=O)(O)O,104% (inactive),0.887 (inactive),1.3,8900,10000,-0.07 (inactive)
Cc1cc(C)c(N(Cc2ccccc2)S(=O)(=O)c2ccc(OCCNC(=O)c3cc4ccccc4o3)cc2)c(C(=O)NO)c1,101% (inactive),0.895 (inactive),0.617,2050,2290,-0.695 (inactive)
COC(=O)[C@@H]1C2C[C@H]3c4[nH]c5ccccc5c4CCN3C[C@@H]2CC[C@@H]1O (stereo partly specified),95.9% (inactive),0.91 (inactive),2.92,8430,9270,0.315 (inactive)
CCCNC(=O)N1N=C(c2ccc(N)cc2)c2cc3c(cc2C1C)OCO3 (stereo unspecified),101% (inactive),0.903 (inactive),1.06,8160,9040,0.065 (inactive)
COC(=O)/C=C/c1cccc(N(Cc2ccc(-c3ccc(N(C)C)cc3)cc2)C(=O)C2CCCCC2)c1,97.3% (inactive),0.926 (inactive),1.8,7630,8240,0.225 (inactive)
COc1cccc(CCc2ccccc2OCC[C@@H]2C[C@@H](O)CN2C)c1,109% (inactive),1.04 (inactive),0.632,7340,7050,-0.705 (inactive)
CCCN(C/C=C/I)C1CCc2cccc(O)c2C1 (stereo unspecified),123% (inactive),0.893 (inactive),1.14,8040,9000,-0.945 (inactive)
OC(CCCN1CCN(c2ncc(F)cn2)CC1)c1ccc(F)cc1 (stereo unspecified),116% (inactive),0.931 (inactive),0.869,7880,8470,-0.495 (inactive)
